Experimental data: PubChem BioAssay (NCI)
Compounds without any hit were thinned out: in the full panel of roughly 79,000, 15% have a hit. A number with no mark means an inactive call. Calls of active or inactive are those of the source. Cut-off read from the data, not from the text of the source: active = growth inhibition above about 70%; inactive = the rest.

Legend:
[1] = NCI Yeast Anticancer Drug Screen. Data for the rad50 strain (AID 155);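 note: 0% = growth of vehicle-only cultures of the same strain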; conditions: S. cerevisiae rad50 strain growth inhibition, active compounds read high
In short: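 Genetically altered yeast (DNA repair pathway); compound treatment; growth inhibition vs vehicle ctrl.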

[2] = NCI Yeast Anticancer Drug Screen. Data for the mec2-1 strain (AID 157); conditions: S. cerevisiae mec2-1 strain, active compounds read high
In short: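 Compounds were applied to mec2-1 yeast cells. Their growth was then compared with that of vehicle-treated cultures to give growth inhibition.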

[3] = NCI Yeast Anticancer Drug Screen. Data for the sgs1 mgt1 strain (AID 161);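 note: 0% = growth of cultures given vehicle only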; conditions: S. cerevisiae sgs1 mgt1 strain, active compounds read high
In short: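 Percent growth inhibition was derived by comparing compound-exposed mutant yeast with vehicle-exposed cultures. The strain carries alterations in DNA damage repair.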

[4] = NCI Yeast Anticancer Drug Screen. Data for the cln2 rad14 strain (AID 165);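 note: 0% = growth equal to vehicle treated cultures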; conditions: S. cerevisiae cln2 rad14 strain, active compounds read high
In short: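 Strain: cln2 rad14 yeast, altered in cell cycle control and DNA damage repair. Read-out: growth inhibition vs vehicle.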

[5] = NCI Yeast Anticancer Drug Screen. Data for the bub3 strain (AID 167); conditions: S. cerevisiae bub3 mutant strain, active compounds read high
In short: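 Yeast carrying a defined mutation is treated with each compound, and growth is compared with that of vehicle-exposed cells to give inhibition.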

[6] = NCI Yeast Anticancer Drug Screen. Data for the mlh1 rad18 strain (AID 175); conditions: S. cerevisiae mlh1 rad18 strain growth inhibition, active compounds read high
In short: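 A repair-deficient yeast strain is exposed to test compound, and growth is scored relative to vehicle-treated controls.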

[7] = at 5.0 µM (retest, dose inferred, filed as 0.5)
[8] = at 50.0 µM (retest, dose inferred, filed as 5.0)

SMILES	growth inhibition [1, 7]	growth inhibition [1, 8]	growth inhibition ([1]; at 50.0 µM)	growth inhibition [2, 7]	growth inhibition [2, 8]	growth inhibition ([2]; at 50.0 µM)	growth inhibition [3, 7]	growth inhibition [3, 8]	growth inhibition ([3]; at 50.0 µM)	growth inhibition [4, 7]	growth inhibition [4, 8]	growth inhibition ([4]; at 50.0 µM)	growth inhibition [5, 7]	growth inhibition [5, 8]	growth inhibition ([5]; at 50.0 µM)	growth inhibition [6, 7]	growth inhibition [6, 8]	growth inhibition ([6]; at 50.0 µM)
O=C(N/C(=C\c1cccc([N+](=O)[O-])c1)c1nc2ccccc2s1)c1ccccc1	36%	98% (active)	98.5% (active)	29%	98% (active)	98.6% (active)	55%	98% (active)	98.9% (active)	12%	98% (active)	98.1% (active)	40%	98% (active)	97.8% (active)	29%	98% (active)	98.2% (active)
CCC[n+]1ccnc2ccccc21	2%	2%	15.3%	-11%	-1%	8.3%	-4%	-10%	27.9%	13%	4%	11%	-2%	-5%	19.6%	-4%	14%	22.9%
CC1OC(C)C(O)C2=C1C(=O)c1ccccc1C2=O (centres undefined)	-4%	95% (active)	91.9% (active)	-29%	77% (active)	86.3% (active)	14%	94% (active)	91.8% (active)	2%	55%	60.4%	14%	87% (active)	83.5% (active)	23%	96% (active)	87.8% (active)
Cc1ccc(SCc2ccccc2Cl)nn1	-2%	3%	6.6%	-9%	11%	-2.15%	-8%	17%	-2.3%	3%	20%	31.1%	6%	34%	15.4%	-1%	19%	4.75%
S=c1[nH]c2cc(-c3ccccc3)ccc2o1	63%	98% (active)	64.2%	37%	98% (active)	53.1%	17%	72% (active)	78% (active)	52%	65%	47.1%	19%	52%	52%	51%	98% (active)	47.8%
N#COc1ccc(Oc2ccc(OC#N)cc2)cc1	-4%	-3%	-12.9%	-30%	14%	-22.8%	26%	-3%	90.2% (active)	-2%	29%	25.8%	-5%	46%	40%	-12%	-15%	25.3%
COc1ccccc1C1c2cc3c(cc2OC(N2CCOCC2)C1C)OCO3 (centres undefined)	15%	18%	37.2%	9%	9%	14.2%	26%	47%	26.4%	25%	56%	18.3%	18%	57%	40.8%	9%	32%	59.5%
COc1ccc(C(=O)C(C(c2ccccc2)N2CCc3ccccc3C2)N2CCc3ccccc3C2)cc1 (centres undefined)	3%	22%	27.4%	-2%	2%	15.2%	0%	-6%	12.2%	2%	-27%	26.9%	-3%	4%	78.3% (active)	-1%	6%	27.6%
Clc1ccc(CN2COc3c(cc(Cl)c4cccnc34)C2)c(Cl)c1	6%	98% (active)	23.6%	-20%	91% (active)	22.9%	-1%	97% (active)	-6.85%	-9%	97% (active)	46.1%	0%	98% (active)	3%	0%	95% (active)	1.4%
C1=C(CC2=C[P+](c3ccccc3)(c3ccccc3)C=C(c3ccccc3)O2)OC(c2ccccc2)=C[P+]1(c1ccccc1)c1ccccc1	17%	96% (active)	87.4% (active)	8%	98% (active)	88% (active)	35%	98% (active)	86.2% (active)	25%	98% (active)	85.4% (active)	32%	98% (active)	90.5% (active)	6%	95% (active)	90.8% (active)
COc1ccnc(-c2cc(OC)cc(/C(N)=N/O)n2)c1	2%	59%	96.8% (active)	-4%	83% (active)	93.1% (active)	-2%	63%	96% (active)	-5%	62%	93.8% (active)	-3%	54%	88.7% (active)	-4%	77% (active)	96.8% (active)
O=[N+]([O-])c1ccc(CSSCc2ccc([N+](=O)[O-])cc2)cc1	5%	18%	18.5%	9%	39%	16.7%	21%	49%	41.5%	-3%	36%	-18.2%	26%	66%	72.5% (active)	10%	49%	28%
CC1(c2ccc(F)cc2)OC(=O)c2c1ccc1ccccc21 (centres undefined)	-7%	68%	56.2%	-5%	78% (active)	42.8%	0%	81% (active)	56.5%	-15%	70% (active)	-2.35%	-6%	88% (active)	72.6% (active)	-9%	84% (active)	29.5%
